Experimental data reported in PubChem BioAssay (NCATS).
Inconclusive results are not listed. Calls of active or inactive are those of the source. Unless noted, calls follow the shape of the dose curve; as a rule, active = well fitted curve in the direction sought with a large enough effect; inconclusive = small, poorly fitted or top-dose-only effect, or another doubt; inactive = no such curve, though single readings can be large; an effect the other way counts as inactive or inconclusive.

Experiments:
[1] = qHTS to identify inhibitors of the type 1 interferon - major histocompatibility complex class I in skeletal muscle: primary screen against the NCATS Mechanism Interrogation Plate v5.0 (MIPE) Libary (AID 1347411); conditions: iHSKM cells + IFN-b, HiBiT-tagged MHC-I luminescence, 24 h; series mostly up to 45.8 µM; also: nearly all actives have a fitted effect of over 65% in size; also: potency is read from the fitted curve at half-maximal effect
In short: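 Seed engineered human myoblasts (HLA-B HiBit) in medium without dexamethasone containing 4 ng/ml IFN-beta; after 1 hr add compound titrations (top 46 uM final). Incubate 24 hrs at 37 C, lyse 10 min with HiBiT reagent, read luminescence.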

[2] = qHTS for inhibitors of adenylyl cyclases using a fission yeast platform: a pilot screen against the NCATS LOPAC library (AID 1347410);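 also: plate controls were DMSO vehicle for no effect and DPI positive control for full effect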; conditions: S. pombe CHP2027, fbp1-GFP fluorescence, 18 h; series mostly up to 57.5 µM
In short: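 Inhibition of GNAS-stimulated AC9 activity in S. pombe was inferred from derepression of a PKA-repressed fbp1-GFP reporter, measured as cytometric fluorescence after 18 h at 30C with compounds at up to 57 µM.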

[3] = Validation qHTS assay for inhibitors of Activation Induced Cytidine Deaminase (AID): UDG Counterscreen signal (AID 1347427); conditions: biochemical UDG counterscreen, fluorescence signal; series mostly up to 115 µM; also: 0% is about no effect
In short: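 Fluorescence at 560 nm excitation, 665 nm emission reports UDG signal after 250 mM NaOH (2x) addition and 30 min. Enzymes (AID 1 uM, UDG 2 U/mL, at 4/3x) preincubated 10 min with compound, then 4 h with 4x 250 nM DJC20/DJC23 substrate at room temperature.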

[4] = molecular target: Single-stranded DNA cytosine deaminase (Homo sapiens) (UniProt Q9GZX7); experiment: Validation qHTS assay for inhibitors of Activation Induced Cytidine Deaminase (AID): AID signal (AID 1347429); conditions: Recombinant AID, FRET ssDNA deamination with UDG, fluorescence; series mostly up to 115 µM; also: % is scaled to controls: 0 for no effect and ±100 for the full control effect
In short: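 Steps: dispense AID with UDG; pin-transfer compound up to 114 uM final; add DJC20/DJC23 substrate and hold 4 hr at room temperature; add NaOH, hold 30 min; read FRET signal (540/590 nm).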

[5] = Primary qHTS for inhibitors of La Crosse Virus (LACV) - induced cell death in SH-SY5Y cells (AID 1508616); conditions: SH-SY5Y LACV cytopathicity rescue, ATP luminescence, 6 d; series mostly up to 9.63 µM;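 also: top concentration of the series differs between compounds; 0% = infected DMSO wells and 100% = uninfected DMSO wells; higher means more rescue of cells from virus-induced death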
In short: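 SH-SY5Y, 6000 cells/well; cpd via pin tool in DMSO; LACV 0.01 MOI; 6 d 37C 5% CO2; ATPLite, 5 min RT; luminescence normalized to ±virus DMSO controls.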

[6] = molecular target: Calcium and integrin-binding protein 1 (Homo sapiens) (UniProt Q99828); experiment: Validation qHTS for Identification of Calcium Integrin Binding protein 1 (CIB1) Competitor (AID 1508618); conditions: CIB1-GST / FITC-alphaIIb peptide fluorescence polarization; series mostly up to 114 µM; also: % is scaled to controls: 0 for no effect and ±100 for the full control effect
In short: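 Displacement of FITC-alphaIIb peptide (100 nM) from CIB1-GST (1 uM) is monitored by polarization in quantitative HTS format; buffer carries 5 mM CaCl2 and 125 mM NaCl at pH 7.4, incubations are at room temperature.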

[7] = molecular target: Calcium and integrin-binding protein 1 (Homo sapiens) (UniProt Q99828); experiment: Primary qHTS for Identification of Calcium Integrin Binding Protein 1 (CIB1) Competitor (AID 1508620); conditions: CIB1-GST / FITC-alphaIIb peptide fluorescence polarization; series mostly up to 57.7 µM;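 also: GST tagged CIB1 binding a fluorescein labelled alphaIIb integrin peptide tracer; top concentration of the series differs between compounds; % is scaled to controls: 0 for no effect and ±100 for the full control effect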
In short: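 Fluorescence polarization competition: GST-tagged CIB1 (1 uM final) preincubated with compound 15 min at room temperature, then FITC-labelled alphaIIb peptide (100 nM final) added. After 15 min at room temperature, polarization read at Ex 480/Em 540.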

[8] = Counterscreen qHTS for small molecule stabilizers of the endoplasmic reticulum resident proteome: GLuc-NoTag assay (AID 1508627); conditions: Gaussia luciferase NoTag secretion counterscreen, luminescence, thapsigargin 100 nM for final 4 h; series mostly up to 76.4 µM; also: potency is read from the fitted curve at half-maximal effect
In short: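 Counterscreen line: SH-SY5Y-GLuc-NoTag. Seed, 5 h; compound, 19 h; thapsigargin 100 nM, 4 h; 37C/5% CO2. Readout: secreted GLuc luminescence, coelenterazine 0.07x final, no lysis.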

[9] = Confirmatory qHTS for small molecule stabilizers of the endoplasmic reticulum resident proteome: Secreted ER Calcium Modulated Protein (SERCaMP) assay (AID 1508628); conditions: SERCaMP secreted luciferase ER calcium/proteostasis reporter; series mostly up to 76.3 µM; also: nearly all actives have a fitted effect of over 40% in size; also: potency is read from the fitted curve at half-maximal effect
In short: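 Reporter secretion upon ER calcium depletion (100 nM thapsigargin, 4 h, 37C) is measured as medium luminescence with coelenterazine, after 16 h compound pretreatment of SH-SY5Y-GLuc-SERCaMP cells; primary at three concentrations up to 38.3 uM, follow-up at 11 (up to 76.6 uM).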

[10] = Cell Viability qHTS for small molecule stabilizers of the endoplasmic reticulum resident proteome (AID 1508629); conditions: cell viability counter-screen, 100 nM thapsigargin for final 4 h;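 also: human SH-SY5Y neuroblastoma cells carrying the GLuc-SERCaMP reporter; compound exposure about 46 h in total before the viability read; % is scaled to controls: 0 for no effect and ±100 for the full control effect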
[11] = Primary qHTS for inhibitors of SARS-S pseudo-typed particle cell entry (AID 1479145; calls by dose curve; also: nearly all actives have a fitted effect of over 45% in size); conditions: SARS-S pseudotyped particle cell entry, luciferase reporter; series mostly up to 57.1 µM
[12] = Primary qHTS for Huh7 cytotoxicity: counterscreen for inhibitors of MERS-S pseudotyped particle cell entry (AID 1479147; calls by dose curve); conditions: cell viability read-out; series mostly up to 57.1 µM
[13] = Primary qHTS for inhibitors of MERS-S pseudo-typed particle cell entry (AID 1479149; calls by dose curve; also: % is scaled to controls: 0 for no effect and ±100 for the full control effect; nearly all actives have a fitted effect of over 60% in size); conditions: MERS-S pseudotyped particle entry, luciferase; series mostly up to 57.1 µM
[14] = Primary qHTS for Vero E6 cytotoxicity: counterscreen for inhibitors of SARS-S pseudo-typed particle cell entry (AID 1479150; calls by dose curve; also: % is scaled to controls: 0 for no effect and ±100 for the full control effect); conditions: cell viability; series mostly up to 57.1 µM

Sequence of Calcium and integrin-binding protein 1 (Homo sapiens) (Q99828 whole entry, looked up): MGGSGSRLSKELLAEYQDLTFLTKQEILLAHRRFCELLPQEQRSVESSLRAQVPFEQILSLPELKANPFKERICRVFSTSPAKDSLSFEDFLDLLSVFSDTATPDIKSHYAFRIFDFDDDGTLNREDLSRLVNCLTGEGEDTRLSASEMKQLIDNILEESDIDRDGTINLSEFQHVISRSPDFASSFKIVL
Sequence of Single-stranded DNA cytosine deaminase (Homo sapiens) (Q9GZX7 whole entry, looked up): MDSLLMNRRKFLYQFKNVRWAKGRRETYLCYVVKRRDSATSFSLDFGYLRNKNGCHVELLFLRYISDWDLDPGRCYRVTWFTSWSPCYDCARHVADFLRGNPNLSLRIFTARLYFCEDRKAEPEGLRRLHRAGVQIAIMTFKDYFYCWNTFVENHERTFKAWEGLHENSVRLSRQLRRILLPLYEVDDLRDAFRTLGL

CSCC[C@@H](NC(=O)[C@@H](Cc1ccccc1)NC(=O)CNC(=O)CNC(=O)[C@@H](N)Cc1ccc(O)cc1)C(=O)O
inactive: Potency [1]

CC1=NN=C(c2ccc(N)cc2)c2cc3c(cc2C1)OCO3
inactive: outcome [2] | outcome [3] | outcome [4] | outcome [5] | outcome [6] | outcome [7]

CNCCc1ccc(O)c(O)c1
active: Potency [8] 11.2 µM | Potency [9] 39.8 µM
inactive: outcome [2] | outcome [3] | outcome [4] | outcome [6] | max response [10] 11.4%

CC(C)Oc1cccnc1N(C)C1CCN(Cc2ccccc2)CC1
inactive: outcome [2] | outcome [3] | outcome [4] | outcome [5] | outcome [6]

NC(N)=NOCCC(N)C(=O)O (centres undefined)
inactive: outcome [2] | outcome [3] | outcome [4] | outcome [5] | outcome [6]

Clc1cnc(Oc2ccc(Oc3ncc(Cl)cc3Cl)cc2)c(Cl)c1
inactive: outcome [2] | outcome [3] | outcome [4] | outcome [5] | outcome [6]

O=C1CCCN1CC#CCN1CCCC1
inactive: outcome [2] | outcome [3] | outcome [4] | outcome [5] | outcome [6]

S=C(NC1CCCCC1)N1CCC(c2cnc[nH]2)CC1
inactive: outcome [2] | outcome [3] | outcome [4] | outcome [5] | outcome [6] | outcome [7]

C[C@](O)(COc1ccc(C#N)cc1)C(=O)Nc1ccc(C#N)c(C(F)(F)F)c1
inactive: Potency [1]

O=c1cccc2n1CC1CNC[C@H]2C1
inactive: Potency [1]

C[C@@H](N)Cc1cnc[nH]1
inactive: outcome [2] | outcome [3] | outcome [4] | outcome [5] | outcome [6]

NC(=NCCC[C@H](N)C(=O)O)N[N+](=O)[O-]
inactive: outcome [2] | outcome [3] | outcome [4] | outcome [5] | outcome [6]

O=c1[nH]c2ccc(Cl)cc2c(N[C@@H]2CN3CCC2CC3)c1-c1nc2ccccc2[nH]1
active: Potency [1] 4.66 µM

NC1CCc2cc(O)c(O)cc2C1 (centres undefined)
inactive: outcome [2] | outcome [3] | outcome [4] | outcome [6] | Potency [8] | Potency [9] | max response [10] 25.8%

C[N+](C)(C)CC(=O)O
inactive: outcome [2] | Potency [11] | Potency [12] | Potency [13] | Potency [14] | outcome [6]

NC(CCP(=O)(O)O)C(=O)O (centres undefined)
inactive: outcome [2] | outcome [3] | outcome [4] | outcome [5] | outcome [6]

c1ccc2sc(C3(N4CCCCC4)CCCCC3)cc2c1
inactive: outcome [2] | outcome [3] | outcome [4] | outcome [6]

C=CCN1CC[C@]23CCCCC2[C@H]1Cc1ccc(O)cc13 (some centres undefined)
inactive: outcome [2] | outcome [3] | outcome [4] | outcome [6] | Potency [8]

Oc1ccc2c3c1O[C@H]1c4[nH]c5c(c4C[C@@]4(O)[C@@H](C2)N(CC2CC2)CC[C@]314)C[C@@]1(O)[C@H]2Cc3ccc(O)c4c3[C@@]1(CCN2CC1CC1)[C@H]5O4
inactive: outcome [2] | outcome [3] | outcome [4] | outcome [5] | outcome [6] | outcome [7]

NCCc1c[nH]c2ccccc12
inactive: outcome [2] | outcome [3] | outcome [4] | outcome [5] | outcome [6]

NC1CC1c1ccccc1 (centres undefined)
inactive: outcome [2] | outcome [3] | outcome [4] | outcome [5] | outcome [6] | outcome [7]

CN1[C@H]2CC(O)C[C@H]1[C@H]1O[C@H]12 (some centres undefined)
inactive: Potency [1]

CCCC[N+]1(C)[C@H]2CC(OC(=O)[C@H](CO)c3ccccc3)C[C@H]1[C@H]1O[C@H]12 (some centres undefined)
inactive: Potency [1]

COc1ccc2c(c[n+](C)c3c4cc5c(cc4ccc23)OCO5)c1OC
inactive: outcome [2] | outcome [4]

NCc1cc(=O)[nH]o1
inactive: outcome [2] | outcome [3] | outcome [4] | outcome [5] | outcome [6] | Potency [8] | Potency [9]

CN[C@@H]1C[C@@H](c2ccc(Cl)c(Cl)c2)c2ccccc21
inactive: outcome [2] | outcome [3] | outcome [4] | outcome [5] | outcome [6]

O=C(O)[C@@H]1CCN1
inactive: outcome [2] | outcome [3] | outcome [4] | outcome [5] | outcome [6]

CCCCc1ccc(C(=O)O)nc1
inactive: outcome [2] | outcome [3] | outcome [4] | outcome [5] | outcome [6]

NC(CP(=O)(O)O)C(=O)O (centres undefined)
inactive: outcome [2] | outcome [3] | outcome [4] | outcome [5] | outcome [6]

NCCc1c[nH]c2ccc(O)cc12
inactive: outcome [2] | outcome [3] | outcome [4] | outcome [5] | outcome [6]

CC(=O)[C@H]1CCC2C3CC[C@H]4C[C@H](O)CC[C@]4(C)C3CC[C@@]21C (some centres undefined)
inactive: outcome [2] | outcome [3] | outcome [4] | outcome [5] | outcome [6]

CC(C)(O)C(=O)Nc1ccc([N+](=O)[O-])c(C(F)(F)F)c1
inactive: Potency [1]

O=C(O)Cc1cnc[nH]1
inactive: outcome [2] | outcome [3] | outcome [4] | outcome [5] | outcome [6]

CCCN1CCC[C@H](c2cccc(O)c2)C1
inactive: outcome [2] | outcome [3] | outcome [4] | outcome [5] | outcome [6]

CCCN(CCC)C1CCc2ccc(O)cc2C1 (centres undefined)
inactive: outcome [2] | outcome [3] | outcome [4] | outcome [5] | outcome [6]
